Inconclusive results are not listed. Active and inactive are the calls of the source. The calls were made as follows, unless noted: active = hit-call score of the fitted dose curve at least 0.9, where 1 is the maximum; inconclusive = response in the unintended direction; inactive = score below 0.9.
What was measured:
[1] = CCTE_Mundy_HCI_iCellGluta_NOG_NeuriteCount: CCTE's Neurite Outgrowth Assay in iCellGluta cells for Neurite Count, Mundy Lab (AID 2284342);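 also: chemical exposure about 48 hours starting 2 hours after plating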
[2] = CCTE_Deisenroth_H295R-HTRF_384WELL_ESTRADIOL: CCTE's H295R-HTRF Assay Evaluation of Estradiol Concentration, Deisenroth Lab (AID 2284361; active = hit-call score of the fitted dose curve at least 0.9, where 1 is the maximum; inactive = score below 0.9); details: actives raise or lower the signal
Procedure, shortened: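 Estradiol secreted into medium by H295R adrenocortical cells, quantified by HTRF after 48 h dosing over a nine-point 0.001 - 100 uM final range; gain or loss versus DMSO. Parallel ATP-luminescence viability readout; n=5 experiments.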

[3] = CCTE_Deisenroth_H295R-HTRF_384WELL_TESTOSTERONE: CCTE's H295R-HTRF Assay Evaluation of Testosterone Concentration, Deisenroth Lab (AID 2284373; active = hit-call score of the fitted dose curve at least 0.9, where 1 is the maximum; inactive = score below 0.9); details: actives raise or lower the signal
Procedure, shortened: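 H295R cells were acclimated 24 h, then exposed 48 h to nine concentrations (0.001–100 uM final) in technical triplicate, n=5. Testosterone in conditioned medium was measured by HTRF (em 620/665 nm). Fitting was bidirectional versus DMSO; CellTiter-Glo viability ran on the same plates.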

[4] = CCTE_Deisenroth_H295R-HTRF_384WELL_CTOX: Cytotoxicity Assessment in CCTE's H295R-HTRF Assay, Deisenroth Lab (AID 2284380)
Procedure, shortened: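 Luminescent ATP viability readout (CellTiter-Glo 2.0), multiplexed on plates used for hormone sampling, after 48 h chemical exposure. Human H295R cells; final concentrations 0.001–100 uM in nine steps, technical triplicates, five experiments; DMSO baseline.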

SERPINA7 (gene 6906) = assay: CCTE_GLTED_hTBG: CCTE's human Thyroxine-binding Globulin (TBG) Inhibition Assay, Great Lakes Toxicology and Ecology Division (GLTED) Lab (AID 2284343);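 also: active chemicals lower fluorescence versus DMSO baseline by displacing probe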
Procedure, shortened: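 Cell-free displacement of the fluorescent probe ANSA from human thyroxine-binding globulin after 2 h exposure. Read-out at ex 380/em 475 nm; DMSO baseline.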

[5] = tested on: SRY-box transcription factor 2 (SOX2) Protein Expression, Deisenroth Lab, SOX2 (gene 6657); assay: CCTE_Deisenroth_DEVTOX-GLR_legacy_Sox2: (Legacy) CCTE's DevTox GLR-Endo Assay Evaluation of SRY-box transcription factor 2 (SOX2) Protein Expression, Deisenroth Lab (AID 2284346; active = hit-call score of the fitted dose curve at least 0.9, where 1 is the maximum; inactive = score below 0.9)
Procedure, shortened: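 Percent Sox2-positive cells was scored by high-content imaging of 5 fields per well. Positivity cutoff was 5x BMAD over the directed endoderm control, and the DMSO median was subtracted. Cells were RUES2-GLR, dosed twice at 24-h intervals over 48 h of differentiation (1 nM-200 uM).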

[6] = tested on: SRY-box transcription factor 17 (SOX17) Protein Expression, Deisenroth Lab, SOX17 (gene 64321); assay: CCTE_Deisenroth_DEVTOX-GLR_Endo_SOX17: CCTE's DevTox GLR-Endo Assay Evaluation of SRY-box transcription factor 17 (SOX17) Protein Expression, Deisenroth Lab (AID 2284413; active = hit-call score of the fitted dose curve at least 0.9, where 1 is the maximum; inactive = score below 0.9)
Procedure, shortened: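 RUES2-GLR human pluripotent cells were seeded 24 h, then differentiated toward endoderm for 48 h with two chemical exposures 24 h apart (10-point series, 1 nM - 200 uM). Nuclei-stained fixed cells were imaged; endpoint is percent change in SOX17+ cells versus 0.2% DMSO.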

[7] = tested on: Brachyury (BRA) Protein Expression, TBXT (gene 6862); assay: CCTE_Deisenroth_DEVTOX-GLR_Endo_BRA: CCTE's DevTox GLR-Endo Assay Evaluation of Brachyury (BRA) Protein Expression, Deisenroth Lab (AID 2284417; active = hit-call score of the fitted dose curve at least 0.9, where 1 is the maximum; inactive = score below 0.9)
Procedure, shortened: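 Endpoint is the fraction of BRA reporter-positive cells over total nuclei, corrected by subtracting the 0.2% DMSO value. Chemicals (1 nM - 200 uM, 10 points) were dosed twice during 48 h differentiation of RUES2-GLR cells, read by imaging.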

[8] = CCTE_Deisenroth_DEVTOX-GLR_Endo_CellCount: Viability Assessment in CCTE's DevTox GLR-Endo Assay, Deisenroth Lab (AID 2284420; active = hit-call score of the fitted dose curve at least 0.9, where 1 is the maximum; inactive = score below 0.9)
Procedure, shortened: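 Measured 48 h after dosing: fluorescent nuclei counted by imaging in human RUES2-GLR cells under defined differentiation media, tested at 1 nM - 200 uM. Values are percent cell-count change relative to 0.2% DMSO.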

[9] = tested on: SRY-box transcription factor 2 (SOX2) Protein Expression, Deisenroth Lab, SOX2 (gene 6657); assay: CCTE_Deisenroth_DEVTOX-GLR_Pluri_SOX2: CCTE's DevTox GLR-Pluri Assay Evaluation of SRY-box transcription factor 2 (SOX2) Protein Expression, Deisenroth Lab (AID 2284428; active = hit-call score of the fitted dose curve at least 0.9, where 1 is the maximum; inactive = score below 0.9)
Procedure, shortened: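 Percent SOX2+ RUES2-GLR cells, determined by fluorescence microscopy after 48 h and two 24-h-interval chemical exposures spanning 1 nM–200 uM, served as the endpoint. Values are expressed relative to 0.2% DMSO; total cell counts assessed viability.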

Question: Which outcome [1] does the source give for `CCOC(=O)CC(SP(=S)(OC)OC)C(=O)OCC` (stereo unspecified) here?
Answer: inactive

Question: For `COP(N)(=O)SC` (stereo unspecified), which outcome [1] is on record?
Answer: inactive

Question: Which results are given for `CCCCNC(=O)n1c(NC(=O)OC)nc2ccccc21`?
Answer: outcome [1]: inactive; outcome [2]: inactive; outcome [3]: inactive; AC50 [4]: 5.92 µM (active)

Question: Which AC50 [1] does the source give for `Cc1ccc(-c2c(Cl)nc(C#N)n2S(=O)(=O)N(C)C)cc1` here?
Answer: 50 µM (active)

Question: And the AC50 (SERPINA7 (gene 6906))?
Answer: 33.1 µM (active)

Question: With `Fc1ccc(Oc2ccnc3cc(Cl)cc(Cl)c23)cc1` as the compound, how does the AC50 (SERPINA7 (gene 6906)) read?
Answer: 8.16 µM (active)

Question: With `COC(=O)c1ccccc1C(=O)OC` as the compound, how does the outcome [5] read?
Answer: inactive

Question: And the outcome [6]?
Answer: inactive

Question: What about the outcome [7] of the same compound?
Answer: inactive

Question: What about the outcome [8] of the same compound?
Answer: inactive

Question: What about the outcome [9] of the same compound?
Answer: inactive

Question: With `COP(=S)(OC)Oc1nc(Cl)c(Cl)cc1Cl` as the compound, how does the AC50 [1] read?
Answer: 27.8 µM (active)

Question: Which AC50 (SERPINA7 (gene 6906)) does the source give for `OC(c1ccc(Cl)cc1)(c1cncnc1)c1ccccc1Cl` (stereo unspecified) here?
Answer: 36.5 µM (active)

Question: What about the outcome [2] of the same compound?
Answer: inactive

Question: What about the outcome [3] of the same compound?
Answer: inactive

Question: And the outcome [4]?
Answer: inactive

Question: Which results are given for `CCCCOC(=O)c1ccccc1C(=O)OCCCC`?
Answer: outcome [1]: inactive; AC50 (SERPINA7 (gene 6906)): 11.4 µM (active)

Question: Which AC50 [1] does the source give for `CN(C)C(=S)SSC(=S)N(C)C` here?
Answer: 0.0447 µM (active)

Question: Which results are given for `N#Cc1nn(-c2c(Cl)cc(C(F)(F)F)cc2Cl)c(N)c1S(=O)C(F)(F)F` (stereo unspecified)?
Answer: outcome [1]: inactive; AC50 (SERPINA7 (gene 6906)): 24.6 µM (active)

Question: Which AC50 [1] does the source give for `COC(=O)N(OC)c1ccccc1COc1ccn(-c2ccc(Cl)cc2)n1` here?
Answer: 3.35 µM (active)

Question: For `CO/C=C(/C(=O)OC)c1ccccc1Oc1cc(Oc2ccccc2C#N)ncn1`, which AC50 [1] is on record?
Answer: 21.5 µM (active)

Question: For `Oc1ccccc1-c1ccccc1`, which AC50 (SERPINA7 (gene 6906)) is on record?
Answer: 28.1 µM (active)

Question: With `CCNc1nc(Cl)nc(NC(C)C)n1` as the compound, how does the AC50 [2] read?
Answer: 9.8 µM (active)

Question: What about the outcome [3] of the same compound?
Answer: inactive

Question: What about the outcome [4] of the same compound?
Answer: inactive

Question: With `C=CCC1=C(C)C(OC(=O)C2C(C=C(C)C)C2(C)C)CC1=O` (stereo unspecified) as the compound, how does the outcome [1] read?
Answer: inactive

Question: With `C=CC1(C)OC(=O)N(c2cc(Cl)cc(Cl)c2)C1=O` (stereo unspecified) as the compound, how does the outcome [1] read?
Answer: inactive

Question: Which AC50 [1] does the source give for `CCCCC(CC)COC(=O)c1ccccc1C(=O)OCC(CC)CCCC` (stereo unspecified) here?
Answer: 30.4 µM (active)

Question: And the outcome [2]?
Answer: inactive

Question: And the outcome [3]?
Answer: inactive

Question: What about the outcome [4] of the same compound?
Answer: inactive

Question: Which AC50 (SERPINA7 (gene 6906)) does the source give for `C#CCOS(=O)OC1CCCCC1Oc1ccc(C(C)(C)C)cc1` (stereo unspecified) here?
Answer: 25.2 µM (active)

Question: With `CCOc1cc(Oc2ccc(C(F)(F)F)cc2Cl)ccc1[N+](=O)[O-]` as the compound, how does the AC50 [1] read?
Answer: 66.4 µM (active)

Question: What about the AC50 (SERPINA7 (gene 6906)) of the same compound?
Answer: 4.86 µM (active)

Question: Which AC50 (SERPINA7 (gene 6906)) does the source give for `Cc1cc(Cl)ccc1OCC(=O)O` here?
Answer: 59.6 µM (active)

Question: With `CC(C)(C)c1ccc(CSc2cnn(C(C)(C)C)c(=O)c2Cl)cc1` as the compound, how does the AC50 [1] read?
Answer: 0.374 µM (active)

Question: What does the source list for `COc1nc(NC(C)C)nc(NC(C)C)n1`?
Answer: AC50 [2]: 34.6 µM (active); outcome [3]: inactive; outcome [4]: inactive

Question: Which outcome [1] does the source give for `C=CCC1=C(C)[C@@H](OC(=O)[C@@H]2[C@@H](C=C(C)C)C2(C)C)CC1=O` here?
Answer: inactive

Question: Which AC50 (SERPINA7 (gene 6906)) does the source give for `CCCN(CCC)c1c([N+](=O)[O-])cc(S(N)(=O)=O)cc1[N+](=O)[O-]` here?
Answer: 5.43 µM (active)

Reference: PubChem BioAssay (EPA / NIEHS)
